Screens deposited in PubChem BioAssay by several laboratories.
CYP2C9 activ = CYP2C9 (human) activation; AID 1024; recombinant CYP2C9, luciferin-H conversion, luminescence; hits give high values; factor 1 = untreated enzyme, 0 = blocked; actives 1.4% (n = 96,000); activation factor at 5 µM;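 active = activation factor of 2 or more for CYP2C9 at a 5 µM dose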;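 note: 0 = sulfaphenazole-blocked wells and 1 = vehicle-only wells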
Target sequence (P11712 whole entry, looked up): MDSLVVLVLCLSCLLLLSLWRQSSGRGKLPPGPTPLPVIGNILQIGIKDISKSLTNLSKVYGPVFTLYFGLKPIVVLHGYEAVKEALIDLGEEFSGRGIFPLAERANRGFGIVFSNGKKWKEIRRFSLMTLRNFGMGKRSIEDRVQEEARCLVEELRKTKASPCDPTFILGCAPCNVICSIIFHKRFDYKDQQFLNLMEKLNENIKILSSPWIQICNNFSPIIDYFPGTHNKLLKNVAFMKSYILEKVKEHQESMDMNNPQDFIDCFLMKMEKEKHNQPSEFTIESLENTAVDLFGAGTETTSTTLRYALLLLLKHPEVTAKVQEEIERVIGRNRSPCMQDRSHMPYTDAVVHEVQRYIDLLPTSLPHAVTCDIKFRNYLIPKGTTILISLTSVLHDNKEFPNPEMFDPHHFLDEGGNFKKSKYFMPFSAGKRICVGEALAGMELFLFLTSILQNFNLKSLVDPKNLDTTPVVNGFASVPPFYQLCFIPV
MRP reversal = reverses drug resistance mediated by MRP; actives 0.04% (n = 85,000); AID 602; differential viability (reversal), % at 10 µM; H69AR cells + 2 uM doxorubicin, CellTiter-Glo, 72 h;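 active = viability drop by adding the cancer drug above about 55%, with treated viability meeting a 40% cutoff, limit read from the data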;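 note: viability without doxorubicin minus viability with 2 µM doxorubicin for each compound; larger differential means the compound sensitizes cells more to doxorubicin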
CYP2C19 act = cytochrome P450 2C19 (human) activation; recombinant CYP2C19, luciferin-H EGE luminescence; hits give high values; 0 = fully inhibited enzyme, 1 = untreated enzyme; P33261; 96,000 tested, under 10 active; activation factor at 5 µM;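 active = activation factor of at least 2 at 5 µM in the primary screen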;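 note: 0 = wells with 2.5 mM tranylcypromine and 1 = vehicle-only wells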
CYP2C9 inhib = blocks human cytochrome P450 2C9 | CYP2C9 Supersomes, luciferin-H conversion, luminescence | inhibition, % at 5 µM | actives 20% (n = 96,000) | P11712;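 active = blocking of liver enzyme CYP2C9 beyond about 50% at 5 µM, limit read from the data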
MRP-1 activ = activates MRP-1; H69AR cells + doxorubicin, viability rescue, CellTiter-Glo; viability increase, % at 10 µM; actives 0.61% (n = 140,000);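 active = viability gain under doxorubicin at or above a set limit, the compound median plus 3 SD, cut at about 4.7% in these data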;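 note: MRP-1 overexpressing cells given doxorubicin 25 µM after compound pretreatment; 18-22 h compound pretreatment then 72 h with doxorubicin before readout; 0% = doxorubicin-only wells and 100% = vehicle-treated cells without doxorubicin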
CYP2C19 inh = human CYP2C19 inhibition; inhibition, % at 5 µM; actives 21% (n = 96,000); CYP2C19 Supersomes, luciferin-H EGE luminescence, 30 min; AID 778;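 active = CYP2C19 inhibition above a set limit at 5 µM in the primary screen, cut at about 50% in these data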;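 note: plate controls were negative control wells for no effect and 2.5 mM tranylcypromine positive control for full effect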
* hit, by the source's call. Hits are enriched below; roughly 21% of the tested compounds scored in any of these assays.

CC1c2nc3ccccc3n2C(CC(=O)NCc2ccccn2)C(=O)N1Cc1ccccc1 (stereo not given) was read as CYP2C9 activ 0.9, CYP2C19 act 0.2, CYP2C9 inhib 7.1, MRP-1 activ -0.9 and CYP2C19 inh 80.4*.
`COC(=O)c1nn(-c2ccccc2)c(Cl)c1/C=N/OCc1ccc(Cl)cc1Cl` gave CYP2C9 activ 0.3, CYP2C19 act 0.7, CYP2C9 inhib 66.8*, MRP-1 activ -4.0 and CYP2C19 inh 28.6.
Screening COc1cccc(C(c2nnnn2Cc2ccco2)N2CCN(c3cccc(C)c3C)CC2)c1OC (stereo not given) returned CYP2C9 activ 0.3, MRP reversal -2.9, CYP2C19 act 0.4, CYP2C9 inhib 70.0*, MRP-1 activ -1.6 and CYP2C19 inh 55.5*.
Screening COc1ccc(C(=O)NCCC(C)C)cc1S(=O)(=O)N1CCOCC1 returned CYP2C9 activ 0.7, MRP reversal -4.4, CYP2C19 act 0.8, CYP2C9 inhib 30.4, MRP-1 activ -2.8 and CYP2C19 inh 16.7.
For Cc1ccc(C)c(C(=O)CSc2nnnn2C(C)C)c1 the results were CYP2C9 activ 0.6, MRP reversal 22.0, CYP2C19 act 0.3, CYP2C9 inhib 38.3, MRP-1 activ 0.4 and CYP2C19 inh 66.2*.
CC(=O)n1cc(C(C[N+](=O)[O-])SCCN)c2ccccc21 (stereo not given) was read as CYP2C9 activ 0.6, MRP reversal 0.2, CYP2C19 act 0.7, CYP2C9 inhib 43.8, MRP-1 activ -1.0 and CYP2C19 inh 28.8.
`Cc1ccc(CCNC(=O)C2CCN(C(=O)N(C)C)CC2)cc1` gave CYP2C9 activ 0.9, MRP reversal 0.6, CYP2C19 act 0.9, CYP2C9 inhib 10.6, MRP-1 activ -0.3 and CYP2C19 inh 5.1.
`COc1cccc(NS(=O)(=O)c2ccc(NC(C)=O)cc2)c1` gave CYP2C9 activ 0.8, MRP reversal 3.1, CYP2C19 act 0.4, CYP2C9 inhib 22.1, MRP-1 activ -3.4 and CYP2C19 inh 60.2*.
Screening O=C(Nc1ccc(Cl)c(-c2nc3ccccc3[nH]2)c1)c1cccnc1 returned CYP2C9 activ 0.2, CYP2C19 act 0.4, CYP2C9 inhib 83.3*, MRP-1 activ -3.9 and CYP2C19 inh 59.8*.
For Cc1c(NC(=O)c2ncn[nH]2)cccc1-c1nc2ccccc2s1 the results were MRP-1 activ -1.3.
Screening CCOC(=O)c1cc(-c2ccc(C)cc2)n(CC(=O)NCc2ccco2)c1C returned CYP2C9 activ 0.2, MRP reversal 2.6, CYP2C19 act 0.2, CYP2C9 inhib 77.3*, MRP-1 activ -1.7 and CYP2C19 inh 83.1*.
CCN(C(=O)c1cc2cccc(OC)c2oc1=O)c1ccccc1 was read as CYP2C9 activ 1.2, MRP reversal -5.7, CYP2C19 act 0.6, CYP2C9 inhib -19.7, MRP-1 activ 0.1 and CYP2C19 inh 40.0.
Screening Cc1noc(C)c1C(=O)OC(C)C(=O)Nc1ccc(S(=O)(=O)NC(C)C)cc1 (stereo not given) returned MRP-1 activ -0.7.
`CC(=O)c1ccc(N2CCN(C(=O)COc3ccc(F)cc3)CC2)c(F)c1` gave CYP2C9 activ 0.5, MRP reversal 1.8, CYP2C19 act 0.5, CYP2C9 inhib 48.1, MRP-1 activ -3.1 and CYP2C19 inh 53.0*.
CC12C(=O)N(Cc3ccco3)C(=O)C1C1c3ccccc3C2c2ccccc21 (stereo not given) was read as CYP2C9 activ 0.6, MRP reversal 18.5, CYP2C19 act 0.4, CYP2C9 inhib 35.3, MRP-1 activ 0.3 and CYP2C19 inh 57.4*.
Screening CCC1Sc2ccccc2N(CC(=O)NCc2ccc3c(c2)OCO3)C1=O (stereo not given) returned CYP2C9 activ 0.6, MRP reversal -2.4, CYP2C19 act 0.3, CYP2C9 inhib 40.1, MRP-1 activ -0.6 and CYP2C19 inh 71.8*.
O=C(NCCCn1ccnc1)c1cccc(S(=O)(=O)Nc2ccccc2F)c1 was read as CYP2C9 activ 0, MRP reversal 3.1, CYP2C19 act 0.4, CYP2C9 inhib 100.4*, MRP-1 activ -2.3 and CYP2C19 inh 61.2*.
Screening Cc1ccc(C(=O)c2c[nH]c3c(F)cc(F)cc3c2=O)cc1 returned MRP-1 activ 0.5.
For CC(C)(C)NS(=O)(=O)c1ccc(CCC(=O)NCc2cccnc2)cc1 the results were CYP2C9 activ 0.1, MRP reversal 3.0, CYP2C19 act 0.6, CYP2C9 inhib 87.2*, MRP-1 activ -3.4 and CYP2C19 inh 36.0.
Screening Cc1ccc2c(CC(=O)NCc3ccc4c(c3)OCO4)coc2c1 returned CYP2C9 activ 0.2, MRP reversal 2.5, CYP2C19 act 0.5, CYP2C9 inhib 78.7*, MRP-1 activ 0.0 and CYP2C19 inh 52.3*.
`CN1CCN(C(=O)CN(CCc2ccccc2)S(C)(=O)=O)CC1` gave CYP2C9 activ 1, MRP reversal 0.1, CYP2C19 act 0.6, CYP2C9 inhib 1.7, MRP-1 activ -1.4 and CYP2C19 inh 39.9.
For Cc1noc(C)c1S(=O)(=O)N1CCC(C(=O)N2CCC(N3CCCCC3)CC2)CC1 the results were CYP2C9 activ 1, MRP reversal 11.7, CYP2C19 act 0.8, CYP2C9 inhib 3.3, MRP-1 activ -1.4 and CYP2C19 inh 17.9.
Screening NNC(=O)c1cccc(COc2ccc(Br)cc2)c1 returned MRP-1 activ 1.1.
`CCOC(=O)c1ccccc1NC(=O)c1cc2sccc2n1C` gave CYP2C9 activ 0.4, MRP reversal 14.3, CYP2C19 act 0.2, CYP2C9 inhib 61.7*, MRP-1 activ 2.1 and CYP2C19 inh 79.3*.
Screening CCOc1ccc2cc(/C=C/C(=O)c3ccco3)c(Cl)nc2c1 returned CYP2C9 activ 0.7, MRP reversal 1.5, CYP2C19 act 0.8, CYP2C9 inhib 25.1, MRP-1 activ -3.0 and CYP2C19 inh 18.1.
Screening O=C(c1cnn2c(C(F)(F)F)cc(-c3ccco3)nc12)N1CCCCCC1 returned CYP2C9 activ 0.9, MRP reversal 10.2, CYP2C19 act 0.8, CYP2C9 inhib 10.5, MRP-1 activ -2.1 and CYP2C19 inh 22.9.
CCOC(=O)c1cccc(NC(=O)c2cccs2)c1 was read as CYP2C9 activ 0.4, MRP reversal -0.1, CYP2C19 act 0.5, CYP2C9 inhib 62.8*, MRP-1 activ 0.2 and CYP2C19 inh 49.4.
For COCCSc1nnc(NC(=O)CSCc2ccccc2)s1 the results were CYP2C9 activ 0.4, MRP reversal 17.6, CYP2C19 act 0.7, CYP2C9 inhib 59.0*, MRP-1 activ 0.2 and CYP2C19 inh 28.2.
CCOC(=O)c1cc(-c2ccccc2)nc2c1c(C)nn2-c1ccccn1 was read as CYP2C9 activ 1.2, MRP reversal -26.5, CYP2C19 act 1.1, CYP2C9 inhib -22.1, MRP-1 activ -5.0 and CYP2C19 inh -7.1.
Screening CCN(C(C)=O)c1nnc(CSc2nc3ccccc3s2)s1 returned CYP2C9 activ 1, MRP reversal 28.2, CYP2C19 act 0.1, CYP2C9 inhib 1.6, MRP-1 activ -3.0 and CYP2C19 inh 88.4*.
Screening O=C(Cc1cccs1)N1CCN(c2nc(-c3ccc(Cl)cc3)cs2)CC1 returned CYP2C9 activ 0.1, CYP2C19 act 0.3, CYP2C9 inhib 90.8*, MRP-1 activ 2.2 and CYP2C19 inh 65.1*.
Screening O=C1CS/C(=N\C(=O)N2c3ccccc3Sc3ccccc32)N1 returned CYP2C9 activ 0.3, MRP reversal 8.4, CYP2C19 act 1.1, CYP2C9 inhib 67.6*, MRP-1 activ -1.4 and CYP2C19 inh -7.5.
